From PubChem BioAssay (Tox21)
Results filed as inconclusive are left out. Where a call stands in place of a potency, no number is given. Calls of active or inactive are those of the source. Calls follow the shape of the full dose curve.

Molecular target: Beta-2 adrenergic receptor (Homo sapiens) (UniProt P07550)
Test: Adrenergic beta2 receptor (ADRB2) small molecule agonists, cell-based qHTS assay (AID 1963593);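 also: CHO cells stably overexpressing human ADRB2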
How it was run: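 CHO cells stably over-expressing ADRB2 were plated overnight at 37C, then dosed with compounds plus a stimulation mix containing 100uM IBMX and 25uM Ro-20-1724 for 0.5hr at room temperature. cAMP was measured by HTRF competition, 1hr.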

Sequence of Beta-2 adrenergic receptor (Homo sapiens) (P07550 whole entry, looked up): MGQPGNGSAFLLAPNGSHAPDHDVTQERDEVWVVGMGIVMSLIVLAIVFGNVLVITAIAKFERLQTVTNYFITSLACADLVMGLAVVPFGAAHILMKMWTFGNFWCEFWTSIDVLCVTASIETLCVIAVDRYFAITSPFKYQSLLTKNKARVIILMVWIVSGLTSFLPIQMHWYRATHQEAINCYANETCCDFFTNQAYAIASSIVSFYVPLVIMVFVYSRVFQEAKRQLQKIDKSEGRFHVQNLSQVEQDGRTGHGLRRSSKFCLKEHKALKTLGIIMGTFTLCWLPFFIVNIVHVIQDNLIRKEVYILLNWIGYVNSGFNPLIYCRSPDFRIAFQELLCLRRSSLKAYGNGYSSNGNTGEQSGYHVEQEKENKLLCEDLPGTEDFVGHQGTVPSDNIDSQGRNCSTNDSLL

Structure (SMILES): CCCCOC(=O)c1ccccc1C(=O)OCCCC
- Potency: inactive

Structure (SMILES): CC(=O)C(C)(C)C
- Potency: inactive

Structure (SMILES): CCCCC(CC)CO[N+](=O)[O-] (stereo unspecified)
- Potency: inactive

Structure (SMILES): COc1cc(OC)nc(Sc2cccc(Cl)c2C(=O)O)n1
- Potency: inactive

Structure (SMILES): CC(C)=CCN1CC[C@@]2(C)c3cc(O)ccc3C[C@@H]1[C@@H]2C
- Potency: inactive

Structure (SMILES): Cc1cnc(C2=NC(C)(C(C)C)C(=O)N2)c(C(=O)O)c1 (stereo unspecified)
- Potency: inactive

Structure (SMILES): CCCCN=C=O
- Potency: inactive

Structure (SMILES): CCCCC(CC)C(=O)Cl (stereo unspecified)
- Potency: inactive

Structure (SMILES): CN(N=O)C(N)=O
- Potency: inactive

Structure (SMILES): Clc1ccc(C(Cl)(Cl)Cl)c(Cl)c1
- Potency: inactive

Structure (SMILES): CCNc1nc(NC(C)C)nc(OC)n1
- Potency: inactive

Structure (SMILES): CN(C)[C@@H]1C(=O)C(C(N)=O)=C(O)[C@@]2(O)C(=O)C3=C(O)c4c(O)cccc4[C@@](C)(O)[C@H]3C[C@@H]12
- Potency: inactive

Structure (SMILES): CN(C)c1ccccc1
- Potency: inactive

Structure (SMILES): CCNc1nc(Cl)nc(NCC)n1
- Potency: inactive

Structure (SMILES): ClC(Cl)=C(c1ccc(Cl)cc1)c1ccc(Cl)cc1
- Potency: inactive

Structure (SMILES): Cc1ccccc1N
- Potency: inactive

Structure (SMILES): CCCCN(CCCC)N=O
- Potency: inactive

Structure (SMILES): Nc1ccc([As](=O)(O)O)cc1
- Potency: inactive

Structure (SMILES): Cc1cc(Cl)ccc1O
- Potency: inactive

Structure (SMILES): Brc1ccc(Oc2cc(Br)c(Br)cc2Br)c(Br)c1
- Potency: inactive

Structure (SMILES): O=C(O)C(F)(F)C(F)(F)C(F)(F)C(F)(F)C(F)(F)C(F)(F)F
- Potency: inactive

Structure (SMILES): O=C(NC(=O)c1c(F)cccc1F)Nc1cc(Cl)c(OC(F)(F)C(F)C(F)(F)F)cc1Cl (stereo unspecified)
- Potency: inactive

Structure (SMILES): Clc1ccc(C(Cl)(Cl)Cl)cc1
- Potency: inactive

Structure (SMILES): O=C([O-])c1ccccn1.O=C([O-])c1ccccn1.O=C([O-])c1ccccn1.[Cr+3]
- Potency: inactive

Structure (SMILES): O=C(O)c1cc(Cl)ccc1Cl
- Potency: inactive

Structure (SMILES): O=C1C=CC(=O)C=C1
- Potency: inactive

Structure (SMILES): CCCCOCC1CO1 (stereo unspecified)
- Potency: inactive

Structure (SMILES): BrC(Br)Br
- Potency: inactive

Structure (SMILES): COC[C@H](C)N(C(=O)CCl)c1c(C)csc1C
- Potency: inactive

Structure (SMILES): CN(C)CCc1ccc(O)cc1
- Potency: inactive

Structure (SMILES): COC(=O)c1ccccc1CS(=O)(=O)NC(=O)Nc1nc(OC)cc(OC)n1
- Potency: inactive

Structure (SMILES): O=C(O)C(F)(F)C(F)(F)C(F)(F)C(F)(F)C(F)(F)C(F)(F)C(F)(F)C(F)(F)F
- Potency: inactive

Structure (SMILES): O=[N+]([O-])c1ccccc1O
- Potency: inactive

Structure (SMILES): COC(=O)c1sccc1S(=O)(=O)NC(=O)Nc1nc(C)nc(OC)n1
- Potency: inactive

Structure (SMILES): CCC[N+](=O)[O-]
- Potency: inactive

Structure (SMILES): [CH3][Sn]([Cl])([Cl])[Cl]
- Potency: inactive

Structure (SMILES): C=CC(C)=O
- Potency: inactive

Structure (SMILES): O=P(Cl)(Cl)Cl
- Potency: inactive

Structure (SMILES): C1CN2CCC1CC2
- Potency: inactive

Structure (SMILES): CC(C)(C)C(=O)CCl
- Potency: inactive

Structure (SMILES): N#CCCCl
- Potency: inactive

Structure (SMILES): CCOP(=O)(OCC)OCC
- Potency: inactive

Structure (SMILES): O=[N+]([O-])c1cc(Cl)ccc1Cl
- Potency: inactive

Structure (SMILES): COP(=O)(O)OC
- Potency: inactive

Structure (SMILES): Clc1cnc(Oc2ccc(Oc3ncc(Cl)cc3Cl)cc2)c(Cl)c1
- Potency: inactive

Structure (SMILES): CCC(Br)(CC)C(=O)NC(N)=O
- Potency: inactive

Structure (SMILES): CC(Cl)C(=O)O (stereo unspecified)
- Potency: inactive

Structure (SMILES): N#CCc1ccccc1
- Potency: inactive

Structure (SMILES): N#CCC#N
- Potency: inactive

Structure (SMILES): NC(=O)c1cc([N+](=O)[O-])cc([N+](=O)[O-])c1
- Potency: inactive

Structure (SMILES): C=CC(=O)OC(C)(C)C
- Potency: inactive

Structure (SMILES): Cc1ccc(CCl)cc1
- Potency: inactive

Structure (SMILES): CCNc1nc(Cl)nc(NC(C)(C)C#N)n1
- Potency: inactive

Structure (SMILES): C=CCN(CC=C)C(=O)C(Cl)Cl
- Potency: inactive

Structure (SMILES): CCCCCCCCCCCOC(=O)c1ccccc1C(=O)OCCCCCCCCCCC
- Potency: inactive

Structure (SMILES): C[N+]1(C)CCCCC1
- Potency: inactive

Structure (SMILES): O=c1c2ccccc2c(=O)c2c1cc(Cl)c1[nH]c3c([nH]c12)c(Cl)cc1c(=O)c2ccccc2c(=O)c13
- Potency: inactive

Structure (SMILES): Cc1ccc(C(=O)Cl)cc1
- Potency: inactive

Structure (SMILES): CCCCN(CC)C(=O)SCCC
- Potency: inactive

Structure (SMILES): O=C(O)C1C(C(=O)O)C2(Cl)C(Cl)=C(Cl)C1(Cl)C2(Cl)Cl (stereo unspecified)
- Potency: inactive

Structure (SMILES): CC(C)(O)C#N
- Potency: inactive

Structure (SMILES): CCCC[N+]1(C)CCCC1 (tested in a mixture with another compound)
- Potency: inactive

Structure (SMILES): CC1(C)C(C=C(Cl)Cl)C1C(=O)OC(C#N)c1cccc(Oc2ccccc2)c1 (stereo unspecified)
- Potency: inactive

Structure (SMILES): CC1=C2[C@H]3OC(=O)[C@@H](C)[C@@H]3CC[C@@]2(C)C=CC1=O
- Potency: inactive

Structure (SMILES): Nc1ccccc1C(=O)O
- Potency: inactive

Structure (SMILES): CC(C)(OOC(C)(C)c1ccccc1)c1ccccc1
- Potency: inactive

Structure (SMILES): Cl[C@H]1OCCO[C@@H]1Cl
- Potency: inactive

Structure (SMILES): CCCOC(=O)c1cncn1C(C)c1ccccc1 (stereo unspecified)
- Potency: inactive

Structure (SMILES): O=C(Cl)c1ccccc1
- Potency: inactive

Structure (SMILES): Nc1ccc(Oc2ccc(N)cc2)cc1
- Potency: inactive

Structure (SMILES): CCCCCCCCOC(=O)c1ccc(C(=O)OCCCCCCCC)c(C(=O)OCCCCCCCC)c1
- Potency: inactive

Structure (SMILES): C=CCBr
- Potency: inactive

Structure (SMILES): c1ccoc1
- Potency: inactive

Structure (SMILES): CCC1(CC)C(=O)C=CNC1=O
- Potency: inactive

Structure (SMILES): Clc1ccc(Cl)cc1
- Potency: inactive

Structure (SMILES): O=[N+]([O-])O[C@H]1CO[C@H]2[C@@H]1OC[C@H]2O[N+](=O)[O-]
- Potency: inactive

Structure (SMILES): CCCCCCCCCCOC(=O)c1ccccc1C(=O)OCCCCCCCCCC
- Potency: inactive

Structure (SMILES): CC(C)[N+](C)(CCC(C(N)=O)(c1ccccc1)c1ccccc1)C(C)C
- Potency: inactive

Structure (SMILES): CC(C#N)CCC#N (stereo unspecified)
- Potency: inactive

Structure (SMILES): Cc1cc(Cl)ccc1OC(C)C(=O)O (stereo unspecified)
- Potency: inactive

Structure (SMILES): CC(C)CCCCCCOC(=O)c1ccccc1C(=O)OCCCCCCC(C)C
- Potency: inactive

Structure (SMILES): OCC(Cl)CCl (stereo unspecified)
- Potency: inactive

Structure (SMILES): CC(O)CN(CC(C)O)CC(C)O (stereo unspecified)
- Potency: inactive

Structure (SMILES): Cc1cnc[nH]1
- Potency: inactive

Structure (SMILES): COc1cc(OC)nc(NC(=O)NS(=O)(=O)c2ncccc2C(=O)N(C)C)n1
- Potency: inactive

Structure (SMILES): ClCC1CO1 (stereo unspecified)
- Potency: inactive

Structure (SMILES): Cc1ccc(-c2nc3ccc(C)cn3c2CC(=O)N(C)C)cc1
- Potency: inactive

Structure (SMILES): Cc1ccc(O)c(C)c1
- Potency: inactive

Structure (SMILES): Oc1ccc(Cl)cc1Cl
- Potency: inactive

Structure (SMILES): CCOC(=O)C1OC1(C)c1ccccc1 (stereo unspecified)
- Potency: inactive

Structure (SMILES): N#Cc1ccccc1N
- Potency: inactive
